For eight compounds, growth results are on record in PubChem BioAssay (NCI).

Structures are written as SMILES. About 83,000 compounds went through this panel and 20% of them were active in at least one assay; those are over-represented in the sample as a whole.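 In brief: 96-well plates, 48 h treatment, single concentration, percent growth endpoint.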 Unmarked numbers belong to inactive results. The source made the active and inactive calls. How the source made its calls: active means growth percent below 10; inactive means the rest.

Holding throughout (test): NCI-60 one-dose screen, 48 h (100 = growth as untreated, 0 = no growth, -100 = all killed)
Holding throughout (conditions): 10 µM unless noted

The test system of test [1] is SR leukemia.
Test [2] concerns RPMI-8226 leukemia.
Test [3] has as its system OVCAR-8 ovarian.
The test system of test [4] is OVCAR-5 ovarian.
For test [5], the system named is OVCAR-4 ovarian.
Test [6] concerns SK-OV-3 ovarian.
Test [7] relates to IGROV1 ovarian.
Test [8] relates to OVCAR-3 ovarian.
The subject of test [9] is HS 578T breast.
Test [10] has as its system NCI/ADR-RES ovarian.
For test [11], the system named is T-47D breast.
The test system of test [12] is BT-549 breast.
Test [13] concerns MDA-MB-435 melanoma.
The subject of test [14] is SW-620 colon.
Test [15] has as its system MCF7 breast.
The test system of test [16] is HCT-116 colon.
Test [17] concerns HCC-2998 colon.
Test [18] concerns KM12 colon.

For `N#CC1=C(N)Oc2ccc3ccccc3c2C1c1ccccc1Cl` (centres undefined), the growth in test [1] is 26.1%; in [2], 32.9%; in test [3], 61.8%; in test [4], 77.2%; in [5] it was 78.9%; in test [6], 55.9%. Moreover, the growth in test [7] was 34.1%; in test [8], 31.2%; in test [9], 40.4%; in [10], 9.51% (active); in test [11] it was 38%; in test [12] it was 31.7%. The growth in test [13] is -8.55% (active); in test [14] it was 30.6%; in test [15] it was 18.1%; in test [16], 18.3%; in [17], 76%; in test [18] it was 36%.
As for `COc1cc2nc(Cl)nc(Nc3cccc(C(=O)/C=C/c4ccccc4)c3)c2cc1OC`, the growth in [1] is 8.85% (active); in test [2] it was -2.13% (active); in test [3], 49.6%; in test [4], 68.9%; in [5], 70.6%; in test [6] it was 81.1%. For the same compound, the growth is 37.3% in [7]; 38.2% in test [8]; 98.5% in test [9]; 49.9% in test [10]; 68.8% in [11]; 62.9% in test [12]. Also, the growth was 36.5% in test [13]; -11.9% (active) in [14]; 12.3% in test [15]; -52.1% (active) in test [16]; 57.4% in test [17]; 9.13% (active) in test [18].
On to `Cc1ccc(-c2nc([P+](c3ccccc3)(c3ccccc3)c3ccccc3)c(N3C[C@H]4C[C@H](C3)c3cccc(=O)n3C4)o2)cc1`, for which the growth in [1] is 87.9%; in test [2], 11.5%; in [3], 86.6%; in test [4], 105%; in test [5] it was 77.3%; in test [6] it was 123%. Besides, the growth is 46.4% in test [7]; 54% in test [8]; 94.4% in test [9]; 94.9% in test [10]; 38.5% in test [11]; 56.2% in test [12]. Besides, the growth was 44.4% in test [13]; 85.6% in test [14]; 67.3% in [15]; 88.2% in test [16]; 71.3% in [17]; 43.6% in [18].
On to `COc1cc2c(cc1-c1c(C)noc1C)ncc1nc(C3CC3)n([C@H](C)COC(F)F)c12`, for which the growth is 25.5% in test [1]; 17.8% in test [2]; 46.3% in test [3]; 84.2% in [4]; 58.7% in test [5]; 1.36% (active) in [6]. The growth was 58.6% in test [7]; 42% in test [8]; 8.14% (active) in test [9]; 40.1% in [10]; 32.7% in [11]; 71.6% in test [12]. For the same compound, the growth in test [13] was 44.3%; in test [14], 62.7%; in test [15] it was 21.7%; in [16], 37%; in test [17], 57.3%; in [18] it was 51.5%.
On to `Cc1ccc(N(CC(=O)Nc2ccc(S(=O)(=O)N3CCC(N4CCCC4)CC3)cc2)S(=O)(=O)c2ccc(Cl)cc2)cc1`, for which the growth in test [1] is -29.5% (active); in [2], -3.71% (active); in test [3], 55.2%; in test [4], 88%; in test [5], 49.2%; in [6], 96.9%. Also, the growth in test [7] was 51%; in test [8], -22.4% (active); in [9], 66%; in test [10], 70.2%; in test [11], -37.2% (active); in test [12], 74.1%. The growth was -87.6% (active) in [13]; -46.8% (active) in test [14]; 14.2% in [15]; -70.5% (active) in test [16]; -48.9% (active) in [17]; 24.5% in test [18].
On to `O=C(NCN1C(=O)c2cccc3cccc(c23)C1=O)N1CCC(Cc2ccccc2)CC1`, for which the growth is 89.6% in test [1]; 87.8% in [2]; 102% in [3]; 104% in [4]; 98.8% in test [5]; 91.3% in test [6]. Besides, the growth was 100% in test [7]; 109% in test [8]; 95.8% in test [9]; 102% in test [10]; 88% in [11]; 98.4% in test [12]. Further, the growth is 104% in test [13]; 100% in [14]; 87.5% in [15]; 87% in [16]; 109% in test [17]; 99.4% in test [18].
For `Cc1ccc2c(c1)c1nc3cc(C)c(C)cc3nc1n2CCN(C)C`, the growth in test [1] is 6.5% (active); in test [2] it was 1.96% (active); in test [3] it was 18.4%; in [4], 20.5%; in test [5], 33.1%; in test [6], 30.9%. In addition, the growth is 6.96% (active) in test [7]; 29.7% in test [8]; 50.1% in [9]; 12.8% in [10]; 23.2% in test [11]; 50.2% in [12]. Further, the growth was 16.1% in test [13]; 12.5% in [14]; -6.81% (active) in test [15]; 8.95% (active) in [16]; 32.9% in test [17]; 21.7% in test [18].
On to `O=S(=O)(NCCNc1cc(-c2cn(-c3ccccc3)nc2-c2cccc(O)c2)ccn1)c1cccc(F)c1`, for which the growth in test [1] was 18.9%; in test [2] it was 22.9%; in test [3], 34.2%; in test [4] it was 54.8%; in test [5], 39.4%; in [6] it was 50.3%. For the same compound, the growth is 43.5% in [7]; 50.8% in test [8]; 37.6% in test [9]; 33.1% in test [10]; 11.6% in test [11]; 48% in test [12]. In addition, the growth was 43.5% in [13]; 19.1% in [14]; 21.4% in test [15]; 23.2% in [16]; -15.6% (active) in [17]; 31.1% in test [18].
